PubChem BioAssay (NCATS)
Inconclusive results are not listed. Where a call stands in place of a potency, no number is given. Where a structure was tested more than once in an assay, its records may differ in their call. The source made the active and inactive calls. Unless noted, calls follow the shape of the dose curve; as a rule, active = well fitted curve in the direction sought with a large enough effect; inconclusive = small, poorly fitted or top-dose-only effect, or another doubt; inactive = no such curve, though single readings can be large; an effect the other way counts as inactive or inconclusive.

Experiments:
[1] = Cytometry Cell-Based qHTS for Inhibitors of the mTORC1 Signaling Pathway in MEF cells (AID 2668);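 also: Tsc2-/- p53-/- mouse embryonic fibroblasts stably re-expressing wild-type Tsc2; percent cells positive for phospho-rpS6 Ser235/236 relative to propidium iodide stain; series mostly up to about 38 µM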
Method in brief: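 Read-out: phospho-rpS6 Ser235/236 immunofluorescence normalized to propidium iodide intensity, scored as % active cells against a rapamycin (7.5 nM) threshold. Cells: Tsc2-/-, p53-/- MEFs stably expressing WT Tsc2, compound-treated 24 hrs at 37 degree Celsius.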

[2] = target: Ubiquitin carboxyl-terminal hydrolase 2 (Homo sapiens) (UniProt O75604); assay: qHTS Validation Assay for Inhibitors of Ubiquitin-specific Protease USP2a Using CHOP2 as the Reporter (AID 463106)
Method in brief: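 10nM USP2 core + cpd, 30min RT; add 25nM Ub-CHOP2/25nM substrate; 60min RT; FI 485/531nm. Buffer Tris pH 8.0, CaCl2, BME, CHAPS. Norm. to NEM = 100% inhibition; time-zero read flags fluorescent artifacts.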

[3] = target: DNA polymerase III PolC-type (Bacillus subtilis (strain 168)) (UniProt P13267); assay: qHTS Validation Assay for the Inhibitors of DNA Replication in Gram-Positive Bacteria (AID 485295);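 also: reconstituted holoenzyme with PolC plus beta clamp SSB and primase; PicoGreen fluorescence of double-stranded DNA made on primed circular M13 template; series mostly up to about 57 µM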
DNA polymerase III PolC-type (Bacillus subtilis (strain 168)), sequence (P13267 whole entry, looked up): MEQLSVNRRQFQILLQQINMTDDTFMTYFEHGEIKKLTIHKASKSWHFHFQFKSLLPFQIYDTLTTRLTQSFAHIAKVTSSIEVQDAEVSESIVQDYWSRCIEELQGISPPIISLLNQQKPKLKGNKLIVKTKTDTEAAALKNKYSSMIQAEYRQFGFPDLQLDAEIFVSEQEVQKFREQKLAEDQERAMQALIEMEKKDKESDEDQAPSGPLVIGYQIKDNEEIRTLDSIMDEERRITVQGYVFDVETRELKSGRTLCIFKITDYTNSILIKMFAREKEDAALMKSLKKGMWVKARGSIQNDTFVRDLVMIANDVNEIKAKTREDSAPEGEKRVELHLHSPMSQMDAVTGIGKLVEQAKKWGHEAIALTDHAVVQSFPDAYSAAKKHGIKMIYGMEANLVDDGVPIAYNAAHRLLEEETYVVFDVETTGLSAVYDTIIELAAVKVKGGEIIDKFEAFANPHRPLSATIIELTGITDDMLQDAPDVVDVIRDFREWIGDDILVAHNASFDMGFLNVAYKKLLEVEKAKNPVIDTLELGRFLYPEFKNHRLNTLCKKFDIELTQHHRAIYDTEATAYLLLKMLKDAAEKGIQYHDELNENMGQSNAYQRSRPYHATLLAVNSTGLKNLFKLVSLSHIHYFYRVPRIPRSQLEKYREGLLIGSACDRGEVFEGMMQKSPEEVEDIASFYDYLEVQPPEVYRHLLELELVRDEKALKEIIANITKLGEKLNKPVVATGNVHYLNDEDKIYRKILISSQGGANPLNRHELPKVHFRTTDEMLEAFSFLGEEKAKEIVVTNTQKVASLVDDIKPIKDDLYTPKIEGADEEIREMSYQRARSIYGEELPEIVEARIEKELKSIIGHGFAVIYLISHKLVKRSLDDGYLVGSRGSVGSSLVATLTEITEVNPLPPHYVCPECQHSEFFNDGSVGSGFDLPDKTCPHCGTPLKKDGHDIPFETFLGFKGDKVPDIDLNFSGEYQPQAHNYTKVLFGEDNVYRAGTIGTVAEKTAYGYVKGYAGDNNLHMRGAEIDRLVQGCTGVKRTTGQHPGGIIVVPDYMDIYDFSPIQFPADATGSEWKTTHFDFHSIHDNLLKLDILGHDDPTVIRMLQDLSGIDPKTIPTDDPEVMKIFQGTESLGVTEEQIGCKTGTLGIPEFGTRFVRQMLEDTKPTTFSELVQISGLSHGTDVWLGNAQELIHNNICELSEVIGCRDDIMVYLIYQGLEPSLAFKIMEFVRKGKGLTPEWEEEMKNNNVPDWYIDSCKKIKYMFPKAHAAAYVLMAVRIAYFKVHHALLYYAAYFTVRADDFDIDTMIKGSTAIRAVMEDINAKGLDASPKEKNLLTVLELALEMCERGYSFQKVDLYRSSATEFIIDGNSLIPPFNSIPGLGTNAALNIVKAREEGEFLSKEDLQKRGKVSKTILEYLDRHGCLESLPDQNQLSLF
Method in brief: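 PicoGreen fluorescence (ex 480–485/em 535–540 nm) reports dsDNA synthesized on ssM13Gori template with dNTPs/NTPs. Enzyme: holoenzyme rebuilt from purified PolC, beta subunit, SSB and primase. Compound preincubated before substrate addition; RT throughout.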

[4] = target: Tumor susceptibility gene 101 protein (Homo sapiens) (UniProt Q99816); assay: qHTS Validation Assay for Iinhibitors of HIV-1 Budding by Blocking the Interaction of PTAP/TSG101 (AID 485342; calls by dose curve)
Tumor susceptibility gene 101 protein (Homo sapiens), sequence (Q99816 whole entry, looked up, the tested form may be a part): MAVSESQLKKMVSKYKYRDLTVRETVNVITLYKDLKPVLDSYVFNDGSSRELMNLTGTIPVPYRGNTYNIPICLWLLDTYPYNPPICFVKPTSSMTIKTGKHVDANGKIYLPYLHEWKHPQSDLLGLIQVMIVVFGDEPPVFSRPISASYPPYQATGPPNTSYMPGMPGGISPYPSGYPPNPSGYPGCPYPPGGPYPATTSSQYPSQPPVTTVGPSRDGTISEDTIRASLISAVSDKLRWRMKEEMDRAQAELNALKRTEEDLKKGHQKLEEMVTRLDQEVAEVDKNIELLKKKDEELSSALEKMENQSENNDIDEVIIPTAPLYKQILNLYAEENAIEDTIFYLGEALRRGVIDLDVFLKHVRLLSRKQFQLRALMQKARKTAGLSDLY
Method in brief: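 FP read-out: FITC-PTAP peptide, 50 nM final, binding Tsg101 binding domain, 10 uM final; 20 min r.t.; 10 mM HEPES pH 7.5, 0.15 M NaCl, 0.01% Tween 20, 3 mM EDTA, 0.1 mM TCEP.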

[5] = qHTS Validation Assay to Find Inhibitors of Chronic Active B-Cell Receptor Signaling (AID 485345; active = well fitted curve in the direction sought with a large enough effect in the main read-out, with a control signal flat, not every such curve was filed as active; also: potency is read from the fitted curve at half-maximal effect)
Method in brief: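 Read-out: ratio of filter-corrected green (IkappaBalpha fusion) to red (native) luciferase signal in doxycycline-induced TMD8 cells after 4 h at 37C. Titration spanned 46 uM–3 nM; Data were normalised to basal cells and 10 uM MG-132 wells.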

[6] = target: Beta-2 adrenergic receptor (Homo sapiens) (UniProt P07550); assay: qHTS validation assay of beta-arrestin-biased ligands of beta2-adrenergic receptor (AID 485366)
Method in brief: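 Tango cells expressing recombinant beta2-AR and beta-arrestin with tTA-driven luciferase, in DMEM with 1% FBS. Compounds were titrated up to 46 microM for 18 hr at 37 degrees C. Luminescence was read 15 min after substrate; curves were fitted and class-assigned.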

[7] = target: ATP-dependent 6-phosphofructokinase (Trypanosoma brucei brucei) (UniProt O15648); assay: qHTS Validation Assay to Find Inhibitors of T. brucei phosphofructokinase (AID 485368)
Method in brief: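 Activity was read as ADP production by luminescence (ADP-Glo) after 45 min at room temperature. The enzyme was 1.25nM PFK in 0.1M TEA pH 8.0 with 0.5 mM F6P, 0.1mM ATP and 5 mM MgCl2. Compounds were titrated up to 57 uM and % activity normalized to no-enzyme and full-enzyme controls.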

[8] = target: Thioredoxin reductase 1, cytoplasmic (Rattus norvegicus) (UniProt O89049); assay: qHTS Assay for Substrates of Mammalian Selenoprotein Thioredoxin Reductase 1 (TrxR1) (AID 488772);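 also: NADPH fluorescence in the first read after selenite addition and not the 8 min delta; series mostly up to about 57 µM; a drop in NADPH fluorescence below the no-compound background marks a TrxR1 substrate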
Method in brief: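 Quantitative HTS in Tris-HCl buffer at pH 7.5 with EDTA and Tween-20, using rat TrxR1, 400 uM NADPH and 400 uM selenite (final). A fall in initial NADPH fluorescence relative to background marked substrate behaviour.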

[9] = target: Thioredoxin reductase 1, cytoplasmic (Rattus norvegicus) (UniProt O89049); assay: qHTS Assay for Inhibitors of Mammalian Selenoprotein Thioredoxin Reductase 1 (TrxR1) (AID 488773); settings: Potency: inhibition;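 also: drop in NADPH fluorescence over an 8 min run after selenite addition; series mostly up to about 57 µM; nearly all actives have a fitted effect of over 40% in size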
Method in brief: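 Steps: enzyme (90 nM) plus NADPH (400 uM final), 5 min at ~22 deg C; compound added, 15 min; selenite (400 uM final) added; fluorescence followed for 8 min. Concentration-response curves derived from the normalized delta values.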

[10] = target: Flap endonuclease 1 (Homo sapiens) (UniProt P39748); assay: qHTS Validation Assay for the Inhibitors of Human Flap endonuclease 1 (FEN1) (AID 488816)
Method in brief: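 Readings taken at 0 and 15 min after starting the reaction with 50 nM (final) substrate supplied the signal. Compounds had first sat with 10 nM FEN1 reagent for 15 min at room temperature. Values come from Hill-equation concentration-response fits.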

[11] = target: Chromobox protein homolog 1 (Homo sapiens) (UniProt P83916); assay: qHTS Validation Assay for Inhibitors of HP1-beta Chromodomain Interactions with Methylated Histone Tails (AID 488953); also: nearly all actives have a fitted effect of over 50% in size; also: potency is read from the fitted curve at half-maximal effect
Chromobox protein homolog 1 (Homo sapiens), sequence (P83916 whole entry, looked up): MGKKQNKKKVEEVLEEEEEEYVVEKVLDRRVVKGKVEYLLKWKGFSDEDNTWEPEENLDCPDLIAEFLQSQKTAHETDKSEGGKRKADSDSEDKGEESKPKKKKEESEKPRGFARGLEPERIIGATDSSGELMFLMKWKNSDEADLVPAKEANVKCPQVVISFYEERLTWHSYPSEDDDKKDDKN
Method in brief: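 50 nM HP1-beta + 50 nM biotin-H3(1-18)K9me3, PBS pH 7.4, 0.01% Tween-20, 30 min RT; compound added, 30 min RT; AlphaScreen beads 10 ug/mL final, 30 min dark; luminescence read.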

[12] = target: Methanococcus maripaludis chaperonin (MmCpn) (UniProt Q6LX38); assay: High-Throughput Screening for Modulators of Cytosolic Chaperonin Activity: MmCpn Primary Screen (AID 488978);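 also: 50 nM MmCpn enzyme hydrolysing 30 µM ATP at 37 °C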
Methanococcus maripaludis chaperonin (MmCpn), sequence (Q6LX38 1-543): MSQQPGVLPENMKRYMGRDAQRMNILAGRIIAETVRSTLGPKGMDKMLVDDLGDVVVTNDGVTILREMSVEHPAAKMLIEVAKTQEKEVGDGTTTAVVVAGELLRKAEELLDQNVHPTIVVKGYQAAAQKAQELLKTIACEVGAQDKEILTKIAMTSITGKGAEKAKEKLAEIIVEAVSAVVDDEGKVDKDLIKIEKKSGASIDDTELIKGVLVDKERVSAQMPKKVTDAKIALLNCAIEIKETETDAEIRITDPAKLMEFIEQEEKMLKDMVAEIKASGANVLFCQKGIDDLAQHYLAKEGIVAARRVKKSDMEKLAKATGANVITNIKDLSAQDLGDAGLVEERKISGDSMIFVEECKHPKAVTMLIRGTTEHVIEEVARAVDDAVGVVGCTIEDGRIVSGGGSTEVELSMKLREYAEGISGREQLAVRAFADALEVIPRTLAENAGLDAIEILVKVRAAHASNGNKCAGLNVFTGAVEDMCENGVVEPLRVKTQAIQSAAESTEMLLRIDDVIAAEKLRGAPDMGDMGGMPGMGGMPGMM
Method in brief: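 ADP formation read by HTRF Transcreener, 665/590 nm emission after 320 nm excitation. Enzyme: archaeal chaperonin at 50 nM final; substrate ATP 30 uM final; 10 min, 37C, after 5 min compound preincubation at RT.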

[13] = target: D(1A) dopamine receptor (Homo sapiens) (UniProt P21728); assay: HTS Assay for Allosteric Agonists of the Human D1 Dopamine Receptor: Primary Screen for Potentiators (AID 488982)
Method in brief: (§1)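 Calcium flux in an inducible, force-coupled HEK293 Trex D1 line (overnight at 30 C): agonist mode is the 180 s kinetic read after compound; potentiator mode is the following 180 s read after dopamine at EC20.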

[14] = Quantitative high throughput screen for delayed death inhibitors of the malarial parasite plastid, 96 hour incubation (AID 488745); also: nearly all actives have a fitted effect of over 70% in size; also: potency is read from the fitted curve at half-maximal effect
Method in brief: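 Infected erythrocytes were added to compound in Albumax-supplemented RPMI 1640 at 0.1% parasitemia and 2% hematocrit (final), incubated 96 h at 37 C under 5% CO2, then luciferase reagent was added and luminescence measured.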

[15] = Quantitative high throughput screen for delayed death inhibitors of the malarial parasite plastid, 48 hour incubation (AID 488752); also: nearly all actives have a fitted effect of over 65% in size; also: potency is read from the fitted curve at half-maximal effect
Method in brief: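 Readout is firefly luciferase luminescence from a reporter integrated into the parasite genome, with lower signal taken as inhibited growth. Infected red cells (0.1% parasitemia, 2% hematocrit final) are cultured with compound for one 48 h cycle at 37 C.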

[16] = target: D(1A) dopamine receptor (Homo sapiens) (UniProt P21728); assay: HTS Assay for Allosteric Agonists of the Human D1 Dopamine Receptor: Primary Screen for Agonists (AID 488981)
Method in brief: as §1

[17] = target: M-phase phosphoprotein 8 (Homo sapiens) (UniProt Q99549); assay: qHTS Validation Assay for Inhibitors for MPP8 Chromodomain Interactions with Methylated Histone Tails (AID 488949); also: nearly all actives have a fitted effect of over 55% in size; also: potency is read from the fitted curve at half-maximal effect
M-phase phosphoprotein 8 (Homo sapiens), sequence (Q99549 whole entry, looked up): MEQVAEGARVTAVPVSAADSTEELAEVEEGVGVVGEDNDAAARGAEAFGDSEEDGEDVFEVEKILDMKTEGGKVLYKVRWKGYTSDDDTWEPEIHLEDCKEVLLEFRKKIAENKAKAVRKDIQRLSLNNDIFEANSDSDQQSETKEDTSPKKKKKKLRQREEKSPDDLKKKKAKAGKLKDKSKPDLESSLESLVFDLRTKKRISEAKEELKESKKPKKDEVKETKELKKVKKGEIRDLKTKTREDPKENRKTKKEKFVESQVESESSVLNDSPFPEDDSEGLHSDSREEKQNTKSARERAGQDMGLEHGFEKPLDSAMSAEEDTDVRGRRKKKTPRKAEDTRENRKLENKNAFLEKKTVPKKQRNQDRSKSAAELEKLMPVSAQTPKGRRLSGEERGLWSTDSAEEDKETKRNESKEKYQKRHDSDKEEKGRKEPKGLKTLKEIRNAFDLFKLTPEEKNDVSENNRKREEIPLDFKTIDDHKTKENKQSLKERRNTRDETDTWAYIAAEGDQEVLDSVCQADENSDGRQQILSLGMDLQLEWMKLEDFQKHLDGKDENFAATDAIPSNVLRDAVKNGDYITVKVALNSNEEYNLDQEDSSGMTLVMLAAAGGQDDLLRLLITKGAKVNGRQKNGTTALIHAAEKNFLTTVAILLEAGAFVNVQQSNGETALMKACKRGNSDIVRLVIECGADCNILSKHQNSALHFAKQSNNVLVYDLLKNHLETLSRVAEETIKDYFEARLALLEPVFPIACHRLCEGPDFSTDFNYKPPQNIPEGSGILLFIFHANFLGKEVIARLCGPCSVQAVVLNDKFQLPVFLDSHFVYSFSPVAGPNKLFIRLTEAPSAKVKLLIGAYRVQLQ
Method in brief: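 AlphaScreen read-out: streptavidin donor and nickel chelate acceptor beads (final 10 ug/mL), 30 min in the dark at RT. Complex of 50 nM MPP8 and 50 nM b-H3(1-18)K9me3 peptide had been exposed to compounds for 30 min beforehand.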

[18] = target: Transient receptor potential cation channel subfamily V member 1 (Homo sapiens) (UniProt Q8NER1); assay: HTS Assay for Compounds that Act as Enhancers of the Vanilloid Receptor 1 (AID 488979)
Transient receptor potential cation channel subfamily V member 1 (Homo sapiens), sequence (Q8NER1 whole entry, looked up): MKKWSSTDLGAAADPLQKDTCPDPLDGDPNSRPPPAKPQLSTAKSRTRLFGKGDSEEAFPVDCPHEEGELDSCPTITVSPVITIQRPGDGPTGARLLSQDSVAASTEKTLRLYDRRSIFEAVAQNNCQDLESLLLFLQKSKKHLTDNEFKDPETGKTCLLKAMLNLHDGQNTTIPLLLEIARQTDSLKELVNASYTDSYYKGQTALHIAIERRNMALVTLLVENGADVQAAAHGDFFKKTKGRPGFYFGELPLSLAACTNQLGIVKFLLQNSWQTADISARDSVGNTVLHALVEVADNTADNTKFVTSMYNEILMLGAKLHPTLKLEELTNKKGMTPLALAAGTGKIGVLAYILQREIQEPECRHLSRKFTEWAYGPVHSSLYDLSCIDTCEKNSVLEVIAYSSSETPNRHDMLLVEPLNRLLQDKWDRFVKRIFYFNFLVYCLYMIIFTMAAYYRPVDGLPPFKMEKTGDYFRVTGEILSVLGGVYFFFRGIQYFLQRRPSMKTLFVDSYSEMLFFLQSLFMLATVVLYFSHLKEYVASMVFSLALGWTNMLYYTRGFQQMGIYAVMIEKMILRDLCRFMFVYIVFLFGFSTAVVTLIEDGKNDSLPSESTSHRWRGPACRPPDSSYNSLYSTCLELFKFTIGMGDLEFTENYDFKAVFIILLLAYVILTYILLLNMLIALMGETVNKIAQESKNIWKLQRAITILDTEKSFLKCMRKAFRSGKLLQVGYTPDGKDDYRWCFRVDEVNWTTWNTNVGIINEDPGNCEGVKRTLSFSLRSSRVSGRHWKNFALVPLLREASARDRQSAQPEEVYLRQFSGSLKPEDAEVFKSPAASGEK
Method in brief: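 Calcium influx kinetics via Fluo-8 (480/520 nm) in TRPV1-expressing cells, 2000/well cultured overnight at 35.5C. Compound-alone read 3 min (agonist phase), followed by EC20 capsaicin challenge for 2 min (enhancer phase).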

[19] = target: Thyrotropin receptor (Homo sapiens) (UniProt P16473); assay: qHTS Assay for Antagonists of the Thyroid Stimulating Hormone Receptor (AID 488980); also: series mostly up to about 58 µM
Thyrotropin receptor (Homo sapiens), sequence (P16473 whole entry, looked up): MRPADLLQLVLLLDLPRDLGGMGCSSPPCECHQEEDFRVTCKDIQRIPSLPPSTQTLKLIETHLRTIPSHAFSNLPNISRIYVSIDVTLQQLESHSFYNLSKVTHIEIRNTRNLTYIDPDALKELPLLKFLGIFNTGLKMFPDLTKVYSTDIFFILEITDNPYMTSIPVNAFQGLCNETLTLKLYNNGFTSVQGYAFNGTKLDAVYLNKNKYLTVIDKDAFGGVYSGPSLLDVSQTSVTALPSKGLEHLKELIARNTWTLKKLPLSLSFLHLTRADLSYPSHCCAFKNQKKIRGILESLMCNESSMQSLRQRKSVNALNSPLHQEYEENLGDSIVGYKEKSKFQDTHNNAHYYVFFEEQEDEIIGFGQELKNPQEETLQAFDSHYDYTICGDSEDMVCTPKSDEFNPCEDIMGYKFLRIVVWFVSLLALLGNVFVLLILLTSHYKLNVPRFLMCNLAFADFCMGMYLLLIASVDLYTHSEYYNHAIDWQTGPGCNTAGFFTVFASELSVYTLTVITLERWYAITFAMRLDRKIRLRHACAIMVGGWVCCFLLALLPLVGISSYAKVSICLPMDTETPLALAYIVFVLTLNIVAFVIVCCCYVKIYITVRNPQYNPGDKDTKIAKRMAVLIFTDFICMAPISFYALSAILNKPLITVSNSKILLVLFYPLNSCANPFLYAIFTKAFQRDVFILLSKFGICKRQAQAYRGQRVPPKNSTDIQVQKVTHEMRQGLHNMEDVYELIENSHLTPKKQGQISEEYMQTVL
Method in brief: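 TSHR-HEK293 cells; 70 uM RO 20-1724 PDE inhibitor; compound + EC80 TSH (4 nM final); anti-cAMP cryptate antibody/cAMP-d2 in lysis buffer, 30 min RT; HTRF 665/620 nm read.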

[20] = Validation screen for small molecules that induce DNA re-replication in MCF 10A normal breast cells (AID 463097); also: nearly all actives have a fitted effect of over 60% in size; also: potency is read from the fitted curve at half-maximal effect
Method in brief: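 250 MCF 10A cells/well; compound pin-transferred; 48 hr, 37 C, 5% CO2; Hoechst 40 min; imaged 405/500-530 nm. Hits = more high-intensity nuclei.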

Compound	Potency [1]	Potency [2]	Potency [3]	outcome [4]	Potency [5]	outcome [6]	Potency [7]	outcome [8]	Potency [9]	Potency [10]	Potency [11]	outcome [12]	Potency [13]	Potency [14]	Potency [15]	Potency [16]	Potency [17]	outcome [18]	outcome [19]	Potency [20]
CCN1CCCC1CNC(=O)c1cc(S(=O)(=O)CC)c(N)cc1OC (configuration not stated)	inactive	inactive	inactive	inactive	inactive	inactive	inactive	inactive	inactive	inactive	inactive	inactive	inactive							
COc1cc2c(c(OC)c1OC)-c1ccc(OC)c(=O)cc1[C@@H](NC(C)=O)CC2	inactive	inactive	inactive	inactive		inactive		inactive				inactive	inactive	inactive	inactive	inactive				
CCOC(=O)Nc1ccc(NCc2ccc(F)cc2)nc1N	inactive	inactive	inactive			inactive		inactive				inactive	inactive				39.8 µM (active) and inactive	inactive	inactive	
O=C(c1ccc(OCCN2CCCCC2)cc1)c1c(-c2ccc(O)cc2)sc2cc(O)ccc12		inactive	inactive	inactive	20.6 µM (active)	inactive		inactive	inactive	inactive	31.6 µM (active)	inactive								11.2 µM (active)
CCCNCC(O)COc1ccccc1C(=O)CCc1ccccc1 (configuration not stated)		inactive	inactive	inactive		inactive	inactive	inactive	inactive	inactive	inactive	inactive	inactive	2.62 µM (active)	2.33 µM (active)				inactive	inactive
CN(C)C(=O)C(CCN1CCC(O)(c2ccc(Cl)cc2)CC1)(c1ccccc1)c1ccccc1		inactive	inactive	inactive		inactive	inactive	inactive	inactive			inactive	inactive			inactive				
CNCCCC12CCC(c3ccccc31)c1ccccc12		inactive	inactive	inactive		inactive	inactive	inactive		inactive	inactive	inactive	inactive		inactive					inactive
Cc1cn([C@H]2C[C@H](N=[N+]=[N-])[C@@H](CO)O2)c(=O)[nH]c1=O	inactive	inactive	inactive	inactive	inactive	inactive		inactive	inactive	inactive	inactive	inactive	inactive							
O=C(CCCN1CCC(O)(c2ccc(Cl)cc2)CC1)c1ccc(F)cc1		inactive	inactive	inactive	inactive	inactive		inactive				inactive		7.38 µM (active)	10.4 µM (active)				inactive	inactive
CCCCc1oc2ccccc2c1C(=O)c1cc(I)c(OCCN(CC)CC)c(I)c1		inactive	inactive	inactive	inactive	inactive		inactive	inactive	inactive	44.7 µM (active)	inactive	inactive	8.28 µM (active)	9.28 µM (active)	inactive		inactive	inactive	
COc1ccccc1OCCNCC(O)COc1cccc2[nH]c3ccccc3c12 (configuration not stated)		inactive	inactive	inactive				inactive	inactive	inactive		inactive	inactive			inactive				
COc1ccccc1N1CCN(CC(O)COc2cccc3ccccc23)CC1 (configuration not stated)		inactive	inactive	inactive		inactive	inactive	inactive	inactive	inactive	39.8 µM (active)	inactive	inactive	inactive	inactive	inactive		inactive	inactive	
CC12CC3CC(C)(C1)CC(N)(C3)C2		inactive	inactive	inactive	inactive	inactive	inactive	inactive	inactive		inactive	inactive	inactive	inactive	inactive				inactive	inactive
COc1ccc2c(c1)c(CC(=O)O)c(C)n2C(=O)c1ccc(Cl)cc1		inactive	inactive	inactive	inactive	inactive	inactive	inactive	inactive	inactive	inactive	inactive		inactive	inactive		inactive			inactive
O=c1[nH]cc(F)c(=O)[nH]1		inactive	inactive	inactive	inactive	inactive		inactive	inactive		inactive	inactive	inactive				inactive	inactive	inactive	inactive
CN1CCC(=C2c3ccccc3C=Cc3ccccc32)CC1		inactive	inactive	inactive	inactive	inactive	inactive	inactive	inactive				inactive			inactive	inactive			inactive
